The values below come from PubChem BioAssay (NCI).

Compounds without any hit were thinned out: in the full panel of roughly 83,000, 20% have a hit.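 Each cell line was grown in a 96-well plate and treated with one concentration of compound for 48 hours. Values below 10 were considered active.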 Values without a mark were called inactive. The source made the active and inactive calls.

Some test systems named below: NCI-H23 lung; NCI-H226 lung; NCI-H322M lung; HOP-62 NSCLC; NCI-H460 lung; HOP-92 NSCLC; NCI-H522 lung; A549/ATCC NSCLC; 786-0 renal; COLO 205 colon; DU-145 prostate; K-562 leukemia; MALME-3M melanoma; MDA-MB-231 breast; RXF 393 renal; SF-268 CNS; SF-295 CNS; SF-539 CNS; UACC-257 melanoma; M14 melanoma.
What all share (experiment): NCI-60 one-dose screen, 48 h (100 = growth as untreated, 0 = no growth, -100 = all killed)
Holding throughout (conditions): 10 µM unless noted

Consider `COc1cccc(/C=C/C(=O)c2cc3c(N)c(C(=O)Nc4ccccc4C)sc3nc2C)c1`, for which the growth in the experiment on NCI-H23 lung was 70.4%; with NCI-H226 lung it was 69.2%; in the experiment with NCI-H322M lung, 80.5%; with HOP-62 NSCLC, 67.7%; in the experiment with NCI-H460 lung, 32.2%; in the experiment with HOP-92 NSCLC, 74.1%. Further, the growth in the experiment with NCI-H522 lung is -7.9% (active); in the experiment on A549/ATCC NSCLC, 62.9%; in the experiment on 786-0 renal it was 9.79% (active); with COLO 205 colon, 92.2%; in the experiment on DU-145 prostate, 8.15% (active); in the experiment on K-562 leukemia, 12.9%. Moreover, the growth is 78.6% in the experiment with MALME-3M melanoma; 52.8% in the experiment with MDA-MB-231 breast; -10.2% (active) in the experiment with RXF 393 renal; 28.9% in the experiment on SF-268 CNS; 74% with SF-295 CNS; 50.9% with SF-539 CNS. The growth is 83.2% in the experiment on UACC-257 melanoma and 47.5% with M14 melanoma.

Consider `C=CC(=O)N1CCN(c2ccc3cccc(NC(=O)c4cnc(C)cn4)c3n2)CC1`, for which the growth in the experiment on NCI-H23 lung was 66.7%; in the experiment with NCI-H226 lung, 42.9%; in the experiment with NCI-H322M lung it was 21.2%; with HOP-62 NSCLC, 41.1%; in the experiment with NCI-H460 lung, 34.7%; with HOP-92 NSCLC it was 42.7%. In addition, the growth was 10.4% with NCI-H522 lung; 27.3% in the experiment with A549/ATCC NSCLC; 24.8% in the experiment on 786-0 renal; 59.3% with COLO 205 colon; 29.1% in the experiment with DU-145 prostate; 36.5% with K-562 leukemia. The growth was 30.5% in the experiment with MALME-3M melanoma; 36.7% in the experiment on MDA-MB-231 breast; 11.4% with RXF 393 renal; 37.6% in the experiment on SF-268 CNS; 61.5% with SF-295 CNS; 35.1% in the experiment on SF-539 CNS. Moreover, the values for the growth in the experiment with UACC-257 melanoma and in the experiment on M14 melanoma were 37.2% and 41.2%, respectively.

On to `C#Cc1cccc(Nc2nc3ccc([N+](=O)[O-])cc3nc2Nc2cccc(C#C)c2)c1`, for which the growth in the experiment with NCI-H23 lung is -54.6% (active); in the experiment on NCI-H226 lung, -42.3% (active); in the experiment with NCI-H322M lung, 1.22% (active); in the experiment with HOP-62 NSCLC it was -94.7% (active); with NCI-H460 lung, -57.6% (active); in the experiment with HOP-92 NSCLC, -24.9% (active). Besides, the growth is -64% (active) in the experiment on NCI-H522 lung; -45.7% (active) in the experiment on A549/ATCC NSCLC; -56.7% (active) in the experiment on 786-0 renal; -87.3% (active) with COLO 205 colon; -52.4% (active) with DU-145 prostate; -57.5% (active) in the experiment with K-562 leukemia. Besides, the growth in the experiment on MALME-3M melanoma was -29.5% (active); in the experiment on MDA-MB-231 breast, -57% (active); in the experiment on RXF 393 renal, -56.4% (active); in the experiment on SF-268 CNS, -51.4% (active); in the experiment on SF-295 CNS, -69.4% (active); in the experiment on SF-539 CNS, -77.4% (active). Further, the growth in the experiment with UACC-257 melanoma is -70.1% (active); in the experiment on M14 melanoma, -82% (active).

Regarding `CCOC(=O)c1ccc2c(c1)c1c(C)c3ccncc3c(C)c1n2C`, the growth with NCI-H23 lung was -26.4% (active); in the experiment on NCI-H226 lung, -37.1% (active); with NCI-H322M lung, 18.1%; in the experiment with HOP-62 NSCLC, -16.1% (active); in the experiment on NCI-H460 lung it was -5.22% (active); with HOP-92 NSCLC, 1.34% (active). For the same molecule, the growth was -52.6% (active) with NCI-H522 lung; 8.4% (active) in the experiment with A549/ATCC NSCLC; 16.7% in the experiment on 786-0 renal; -44.7% (active) in the experiment with COLO 205 colon; 2.93% (active) with DU-145 prostate; 7.07% (active) with K-562 leukemia. Moreover, the growth was -40.9% (active) in the experiment on MALME-3M melanoma; 2.92% (active) in the experiment on MDA-MB-231 breast; -62.3% (active) with RXF 393 renal; -7.28% (active) in the experiment with SF-268 CNS; 1.65% (active) with SF-295 CNS; -0.581% (active) with SF-539 CNS. Besides, the figures for the growth with UACC-257 melanoma and with M14 melanoma were -25.9% (active) and -57.2% (active), respectively.

As for `Cc1ccc(C)n1/C=C/n1c(C)ccc1C`, the growth in the experiment with NCI-H23 lung is 94.7%; with NCI-H226 lung, 99%; in the experiment on NCI-H322M lung, 103%; in the experiment with HOP-62 NSCLC, 114%; in the experiment with NCI-H460 lung it was 110%; in the experiment with HOP-92 NSCLC it was 75%. Besides, the growth is 83.8% in the experiment on NCI-H522 lung; 95.5% in the experiment with A549/ATCC NSCLC; 107% in the experiment on 786-0 renal; 96.9% with COLO 205 colon; 113% in the experiment with DU-145 prostate; 117% with K-562 leukemia. The growth in the experiment with MALME-3M melanoma was 117%; in the experiment with MDA-MB-231 breast it was 99.2%; with RXF 393 renal it was 102%; in the experiment with SF-268 CNS it was 143%; with SF-295 CNS it was 76.9%; with SF-539 CNS, 100%. The growth is 119% in the experiment on UACC-257 melanoma and 110% in the experiment with M14 melanoma.

With `CCOC(=O)Nc1nc2ccc(SCC(C)C)cc2s1`, the growth in the experiment on NCI-H23 lung is 40.9%; in the experiment with NCI-H226 lung it was 46.6%; with NCI-H322M lung, 36.7%; in the experiment with HOP-62 NSCLC it was 22.6%; with NCI-H460 lung, 19.3%; in the experiment with HOP-92 NSCLC, 33.6%. Moreover, the growth in the experiment on NCI-H522 lung was 4.9% (active); with A549/ATCC NSCLC, 28.5%; in the experiment with 786-0 renal, 27.8%; with COLO 205 colon it was -14.9% (active); in the experiment with DU-145 prostate it was 42.2%; with K-562 leukemia, 18%. Further, the growth in the experiment on MALME-3M melanoma is 32.4%; in the experiment on MDA-MB-231 breast it was 40.6%; in the experiment on RXF 393 renal, -3.43% (active); with SF-268 CNS, 45.2%; in the experiment on SF-295 CNS, 26.1%; in the experiment on SF-539 CNS, 12.3%. Moreover, the growth is 55% in the experiment on UACC-257 melanoma and 25.8% with M14 melanoma.

As for `COc1cc(/C=C2\C(=O)N(c3c(Cl)cccc3Cl)c3ccccc32)cc(OC)c1OCCCCCCn1c2ccccc2c(=O)c2ccccc21`, the growth in the experiment with NCI-H23 lung was 103%; in the experiment on NCI-H226 lung it was 95.4%; with NCI-H322M lung, 95.7%; with HOP-62 NSCLC it was 95.4%; in the experiment on NCI-H460 lung, 110%; in the experiment with HOP-92 NSCLC, 95.9%. Also, the growth with NCI-H522 lung was 87.3%; with A549/ATCC NSCLC it was 109%; in the experiment with 786-0 renal, 95.5%; in the experiment on COLO 205 colon it was 107%; in the experiment with DU-145 prostate, 104%; in the experiment on K-562 leukemia, 98.8%. Further, the growth in the experiment with MALME-3M melanoma is 106%; in the experiment on MDA-MB-231 breast it was 100%; in the experiment with RXF 393 renal it was 106%; in the experiment on SF-268 CNS, 87.6%; with SF-295 CNS, 99%; with SF-539 CNS it was 93.8%. The growth in the experiment on UACC-257 melanoma was 111%; in the experiment with M14 melanoma it was 93.8%.

Consider `O=C(Nc1ccccc1O)c1ccccc1Nc1ccnc(C(F)(F)F)c1`, for which the growth with NCI-H23 lung was 94.5%; with NCI-H226 lung it was 70.4%; in the experiment with NCI-H322M lung it was 114%; with HOP-62 NSCLC, 99.5%; in the experiment on NCI-H460 lung, 97.3%; in the experiment on HOP-92 NSCLC it was 88%. The growth in the experiment on NCI-H522 lung was 83.9%; with A549/ATCC NSCLC, 114%; with 786-0 renal, 104%; in the experiment on COLO 205 colon, 148%; in the experiment with DU-145 prostate, 104%; in the experiment with K-562 leukemia, 86.2%. Moreover, the growth is 112% in the experiment with MALME-3M melanoma; 82.5% in the experiment with MDA-MB-231 breast; 108% in the experiment on RXF 393 renal; 113% in the experiment on SF-268 CNS; 107% in the experiment on SF-295 CNS; 89.1% in the experiment on SF-539 CNS. Besides, the growth is 106% with UACC-257 melanoma and 98.6% in the experiment on M14 melanoma.
